# From PubChem BioAssay (EPA / NIEHS)
# Several values for one entry are separate records, joined by “and”; a condition that tells them apart may be missing. Identical values can stand only once. Results filed as inconclusive are left out. Where a structure was tested more than once in an assay, its records may differ in their call. Activity calls are given as the source filed them. How the source made its calls: active means hit-call score of the fitted dose curve at least 0.9, where 1 is the maximum; inconclusive means response in the unintended direction; inactive means score below 0.9.
# Columns and labels:
# [1] = target: human Sirtuin 1 (SIRT1), SIRT1 (gene 23411) (UniProt Q96EB6); assay: NVS_ENZ_hSIRT1: NovaScreen (NVS) Enzymatic Assay for human Sirtuin 1 (SIRT1) (AID 2283219)
# Summary of the method: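 Cell-free recombinant SIRT1 with a fluorescent substrate; substrate and product separated by electrophoretic mobility shift and read by fluorescence intensity, 1 h after dosing. Primary screen at 25 uM in duplicate; hits re-run in concentration-response up to 50 uM, relative to DMSO.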
# [2] = target: human Sirtuin 3 (SIRT3), SIRT3 (gene 23410) (UniProt Q9NTG7); assay: NVS_ENZ_hSIRT3: NovaScreen (NVS) Enzymatic Assay for human Sirtuin 3 (SIRT3) (AID 2283222)
# Summary of the method: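 Cell-free enzyme assay with recombinant protein and fluorescent substrate, product separated by electrophoretic mobility shift; read 1 hour after dosing. Screened in duplicate at 25 uM, then singleton concentration-response up to 50 uM; loss of signal versus DMSO.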
# [3] = target: human Vascular Endothelial Growth Factor Receptor 2 (VEGFR2), KDR (gene 3791) (UniProt P35968); assay: NVS_ENZ_hVEGFR2: NovaScreen (NVS) Enzymatic Assay for human Vascular Endothelial Growth Factor Receptor 2 (VEGFR2) (AID 2283230)
# Summary of the method: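 Cell-free recombinant VEGFR2 kinase, fluorescent substrate with electrophoretic mobility-shift separation; read 1 h after dosing. Screened at 25 uM in duplicate, hits to concentration-response up to 50 uM; loss-of-signal versus DMSO.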
# [4] = target: sheep Cyclooxygenase-2 (Cox2), PTGS2 (gene 443460) (UniProt P79208); assay: NVS_ENZ_oCOX2: NovaScreen (NVS) Enzymatic Assay for sheep Cyclooxygenase-2 (Cox2) (AID 2283231)
# Summary of the method: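 Colorimetric absorbance read-out of COX activity, taken 0.66 hour post-dosing, using native protein from sheep placenta. Single-concentration duplicate screen (25 uM), then singleton concentration-response up to 50 uM for actives.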
# [5] = system: bovine Angiotensin II Receptor Type 2 (AT2), gene 407157; assay: NVS_GPCR_bAT2: NovaScreen (NVS) G Protein-Coupled Receptor Assay for bovine Angiotensin II Receptor Type 2 (AT2) (AID 2283240)
# Summary of the method: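 Radioligand displacement on bovine cerebellar membranes, 1 hour incubation, filter-based scintillation counting; loss of signal vs DMSO. Duplicate single-point screen at 25 uM, then concentration-response to 50 uM maximum.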
# [6] = target: rat Constitutive Nitric Oxide Synthase (CNOS), Nos1 (gene 24598) (UniProt P29476); assay: NVS_ENZ_rCNOS: NovaScreen (NVS) Enzymatic Assay for rat Constitutive Nitric Oxide Synthase (CNOS) (AID 2283236)
# Summary of the method: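 Enzyme activity in rat brain membrane preparation, read 1 h after dosing by filter-based radiometric scintillation counting. Primary screen in duplicate at 25 uM; actives (e.g., ≥30% inhibition) then run in concentration-response up to 50 uM.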
# [7] = target: human Raf-1 Proto-Oncogene, serine/threonine Kinase (RAF1), RAF1 (gene 5894) (UniProt P04049); assay: NVS_ENZ_hRAF1: NovaScreen (NVS) Enzymatic Assay for human Raf-1 Proto-Oncogene, serine/threonine Kinase (RAF1) (AID 2283216)
# Summary of the method: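 Cell-free recombinant kinase with specific fluorescent substrate, product separated by electrophoretic mobility shift; read 1 h after dosing. Primary screen at 25 uM in duplicate; hits then run in concentration-response up to 50 uM, fitted as loss of signal versus DMSO.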
# [8] = target: human Sirtuin 2 (SIRT2), SIRT2 (gene 22933) (UniProt Q8IXJ6); assay: NVS_ENZ_hSIRT2: NovaScreen (NVS) Enzymatic Assay for human Sirtuin 2 (SIRT2) (AID 2283217)
# Summary of the method: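 Cell-free recombinant human SIRT2, fluorescent substrate with product separated by electrophoretic mobility shift, 1 hr. Screened in duplicate at 25 uM; hits rerun singly in concentration-response up to 50 uM, relative to DMSO.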
# [9] = target: rat Catechol-O-Methyl Transferase (COMT), Comt (gene 24267) (UniProt P22734); assay: NVS_ENZ_rCOMT: NovaScreen (NVS) Enzymatic Assay for rat Catechol-O-Methyl Transferase (COMT) (AID 2283235)
# Summary of the method: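 Cell-free enzyme activity with protein extracted from rat dorsal striatum, measured by HPLC with absorbance detection. Compounds screened at 25 uM in duplicate; actives then run in concentration-response up to 50 uM, loss of signal versus DMSO.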
# [10] = target: rat Monoamine Oxidase, MAO-B, Central (MAOBC), Maob (gene 25750) (UniProt P19643); assay: NVS_ENZ_rMAOBC: NovaScreen (NVS) Enzymatic Assay for rat Monoamine Oxidase, MAO-B, Central (MAOBC) (AID 2283238)
# Summary of the method: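 Compounds were first tested in duplicate at 25 uM against MAO-B from rat brain tissue; those passing the inhibition threshold were retested in concentration series up to 50 uM. Radiodetection by scintillation counting at 1.17 h, analysed against DMSO baseline.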
# [11] = target: rat Acetylcholinesterase (AChE), Ache (gene 83817) (UniProt P37136); assay: NVS_ENZ_rAChE: NovaScreen (NVS) Enzymatic Assay for rat Acetylcholinesterase (AChE) (AID 2283233)
# Summary of the method: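 Rat brain membrane acetylcholinesterase activity measured colorimetrically 0.33 h after compound addition, loss of signal relative to DMSO. Primary screen in duplicate at 25 uM; actives re-run as concentration-response with 50 uM top concentration.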
# [12] = target: sheep Cyclooxygenase-1 (Cox1), PTGS1 (gene 443551) (UniProt P05979); assay: NVS_ENZ_oCOX1: NovaScreen (NVS) Enzymatic Assay for sheep Cyclooxygenase-1 (Cox1) (AID 2283239);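 further: actives reduce cyclooxygenase activity so potencies are for inhibitors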
# Summary of the method: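 Ovine seminal vesicle extract; absorbance (colorimetric) enzyme read-out at 0.66 h post-dose. Primary: single conc 25 uM, duplicate. Follow-up: concentration series on actives. Activity = signal loss vs DMSO baseline.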
# [13] = target: human Vascular Endothelial Growth Factor Receptor 3 (VEGFR3), FLT4 (gene 2324) (UniProt P35916); assay: NVS_ENZ_hVEGFR3: NovaScreen (NVS) Enzymatic Assay for human Vascular Endothelial Growth Factor Receptor 3 (VEGFR3) (AID 2283229)
# Summary of the method: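 Cell-free recombinant VEGFR3 kinase reaction with fluorescent substrate, read 1 h after dosing by electrophoretic mobility shift separation of substrate and product. Single-concentration duplicate screen at 25 uM, then concentration-response up to 50 uM; loss of activity versus DMSO.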
# [14] = target: rat Adenylate Cyclase, Forskolin Stimulated, Adcy5 (gene 64532) (UniProt Q04400); assay: NVS_ENZ_rACFSKBinding: NovaScreen (NVS) Enzymatic Assay for rat Adenylate Cyclase, Forskolin Stimulated (AID 2283232)
# Summary of the method: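 Rat forebrain membrane preparation, cell-free, read 1 h after dosing by filter-based scintillation counting. Primary screen in duplicate at 25 uM; actives (e.g. ≥30% inhibition) rerun in concentration-response up to 50 uM; fit versus DMSO.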
# [15] = system: rat Monoamine Oxidase, MAO-A, Peripheral (MAOAP), gene 29253; assay: NVS_ENZ_rMAOAP: NovaScreen (NVS) Enzymatic Assay for rat Monoamine Oxidase, MAO-A, Peripheral (MAOAP) (AID 2283237)
# Summary of the method: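 Rat liver mitochondrial membranes served as the MAO-A source, with enzyme activity measured by radiometric scintillation counting 1.17 hours after dosing. Loss of signal was fitted against DMSO; primary screen used 25 uM in duplicate, follow-up used concentration series.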
# [16] = target: human SRC Proto-Oncogene, Non-receptor Tyrosine Kinase (SRC), SRC (gene 6714) (UniProt P12931); assay: NVS_ENZ_hSRC: NovaScreen (NVS) Enzymatic Assay for human SRC Proto-Oncogene, Non-receptor Tyrosine Kinase (SRC) (AID 2283223)
# Summary of the method: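 Cell-free kinase activity assay with fluorescent substrate, product separated by electrophoretic mobility shift, read 1 h after dosing. Duplicate single point at 25 uM, then concentration-response up to 50 uM; loss of signal versus DMSO.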
# [17] = target: human Tropomyosin Receptor Kinase A (TRKA), NTRK1 (gene 4914) (UniProt P04629); assay: NVS_ENZ_hTrkA: NovaScreen (NVS) Enzymatic Assay for human Tropomyosin Receptor Kinase A (TRKA) (AID 2283224)
# Summary of the method: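 Recombinant human TrkA activity read after 1 h by fluorescence with electrophoretic mobility shift separating substrate and product. Primary screen in duplicate at 25 uM; actives were rerun in concentration-response up to 50 uM. Loss of signal versus DMSO.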
# [18] = target: rabbit Imidazoline 2 Central (I2C), CKB (gene 100009085) (UniProt P00567); assay: NVS_ENZ_rabI2C: NovaScreen (NVS) Enzymatic Assay for rabbit Imidazoline 2 Central (I2C) (AID 2283228)
# Summary of the method: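 Rabbit brain membranes, cell-free; readout by filter-based scintillation counting 1.5 hours after dosing, loss of signal vs DMSO. Initial duplicate test at 25 uM, then concentration-response with 50 uM top concentration.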
# [19] = target: bovine Dopamine Receptor (DR), Non-selective Binding, DRD1 (gene 281125) (UniProt Q95136); assay: NVS_GPCR_bDR_NonSelective: NovaScreen (NVS) G Protein-Coupled Receptor Assay for bovine Dopamine Receptor (DR), Non-selective Binding (AID 2283241)
# Summary of the method: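 Bovine striatal membranes; radioligand displacement read by filtration and scintillation counting 1 h after dosing, loss of signal vs DMSO. Screened in duplicate at 25 uM, then concentration-response for hits.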
# Chain of rat Acetylcholinesterase (AChE), Ache (gene 83817) (P37136 whole entry, looked up): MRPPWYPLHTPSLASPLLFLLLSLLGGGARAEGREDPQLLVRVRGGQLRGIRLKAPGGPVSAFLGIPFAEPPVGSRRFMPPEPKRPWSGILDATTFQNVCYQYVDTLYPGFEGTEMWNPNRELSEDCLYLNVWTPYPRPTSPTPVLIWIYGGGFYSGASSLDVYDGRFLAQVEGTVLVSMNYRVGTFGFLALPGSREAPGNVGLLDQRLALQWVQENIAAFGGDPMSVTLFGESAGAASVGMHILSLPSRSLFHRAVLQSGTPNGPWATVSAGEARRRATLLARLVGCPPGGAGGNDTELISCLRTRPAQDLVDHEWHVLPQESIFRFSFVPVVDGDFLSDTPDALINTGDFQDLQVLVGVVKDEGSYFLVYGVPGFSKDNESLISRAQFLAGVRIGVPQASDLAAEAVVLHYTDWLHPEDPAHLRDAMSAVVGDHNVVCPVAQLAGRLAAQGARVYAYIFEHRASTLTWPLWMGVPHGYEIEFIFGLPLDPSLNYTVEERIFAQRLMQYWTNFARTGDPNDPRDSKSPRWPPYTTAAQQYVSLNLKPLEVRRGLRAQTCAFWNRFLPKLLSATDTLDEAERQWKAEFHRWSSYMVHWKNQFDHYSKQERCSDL
# Chain of human Sirtuin 1 (SIRT1), SIRT1 (gene 23411) (Q96EB6 whole entry, looked up): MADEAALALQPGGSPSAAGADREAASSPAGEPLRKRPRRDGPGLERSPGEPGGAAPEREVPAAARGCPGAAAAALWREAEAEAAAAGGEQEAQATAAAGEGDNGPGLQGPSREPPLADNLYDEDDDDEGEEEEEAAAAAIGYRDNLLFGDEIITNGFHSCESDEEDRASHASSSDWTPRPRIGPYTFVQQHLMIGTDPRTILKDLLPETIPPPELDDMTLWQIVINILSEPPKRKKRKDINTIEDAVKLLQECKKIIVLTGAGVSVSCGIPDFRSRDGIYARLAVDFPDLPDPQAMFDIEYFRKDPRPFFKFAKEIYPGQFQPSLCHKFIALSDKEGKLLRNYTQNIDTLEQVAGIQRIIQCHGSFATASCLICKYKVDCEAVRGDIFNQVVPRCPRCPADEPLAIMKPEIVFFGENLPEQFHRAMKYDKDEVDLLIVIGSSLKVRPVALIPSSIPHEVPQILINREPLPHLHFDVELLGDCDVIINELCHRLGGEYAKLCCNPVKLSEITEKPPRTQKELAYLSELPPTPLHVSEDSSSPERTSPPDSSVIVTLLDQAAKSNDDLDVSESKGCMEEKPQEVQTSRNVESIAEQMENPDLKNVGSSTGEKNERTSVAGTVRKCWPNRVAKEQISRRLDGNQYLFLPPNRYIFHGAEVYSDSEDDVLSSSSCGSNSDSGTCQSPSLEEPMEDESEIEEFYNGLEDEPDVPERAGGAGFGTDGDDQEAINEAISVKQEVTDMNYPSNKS
# Chain of human Sirtuin 2 (SIRT2), SIRT2 (gene 22933) (Q8IXJ6 whole entry, looked up): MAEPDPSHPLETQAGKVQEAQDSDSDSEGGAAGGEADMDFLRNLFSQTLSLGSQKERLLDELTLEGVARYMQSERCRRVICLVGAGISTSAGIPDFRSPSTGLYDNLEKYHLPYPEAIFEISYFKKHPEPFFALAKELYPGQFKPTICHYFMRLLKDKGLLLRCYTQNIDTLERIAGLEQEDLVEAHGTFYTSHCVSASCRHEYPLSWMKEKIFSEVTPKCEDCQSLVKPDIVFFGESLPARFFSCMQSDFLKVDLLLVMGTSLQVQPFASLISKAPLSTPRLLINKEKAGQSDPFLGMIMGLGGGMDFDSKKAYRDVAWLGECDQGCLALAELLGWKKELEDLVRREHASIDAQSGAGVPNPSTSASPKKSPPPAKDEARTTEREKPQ
# Chain of human Raf-1 Proto-Oncogene, serine/threonine Kinase (RAF1), RAF1 (gene 5894) (P04049 whole entry, looked up): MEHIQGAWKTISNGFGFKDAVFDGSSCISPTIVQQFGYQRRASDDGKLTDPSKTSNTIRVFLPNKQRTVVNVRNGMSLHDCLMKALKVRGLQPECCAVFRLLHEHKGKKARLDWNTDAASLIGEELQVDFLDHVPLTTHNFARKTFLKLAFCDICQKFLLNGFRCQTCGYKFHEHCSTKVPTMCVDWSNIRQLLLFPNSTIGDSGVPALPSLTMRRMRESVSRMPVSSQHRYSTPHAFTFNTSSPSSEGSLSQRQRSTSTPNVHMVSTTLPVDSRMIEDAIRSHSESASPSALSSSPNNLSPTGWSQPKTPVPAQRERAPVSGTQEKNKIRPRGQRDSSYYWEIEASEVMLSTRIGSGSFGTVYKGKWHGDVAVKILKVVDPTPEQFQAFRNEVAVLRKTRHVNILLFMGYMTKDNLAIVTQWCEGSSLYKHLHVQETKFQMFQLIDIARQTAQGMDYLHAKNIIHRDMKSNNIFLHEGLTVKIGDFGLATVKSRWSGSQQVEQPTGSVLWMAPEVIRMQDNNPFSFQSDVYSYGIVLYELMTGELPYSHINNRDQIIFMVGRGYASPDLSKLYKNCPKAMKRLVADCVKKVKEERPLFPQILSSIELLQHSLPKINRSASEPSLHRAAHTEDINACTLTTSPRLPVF
# Chain of sheep Cyclooxygenase-1 (Cox1), PTGS1 (gene 443551) (P05979 whole entry, looked up): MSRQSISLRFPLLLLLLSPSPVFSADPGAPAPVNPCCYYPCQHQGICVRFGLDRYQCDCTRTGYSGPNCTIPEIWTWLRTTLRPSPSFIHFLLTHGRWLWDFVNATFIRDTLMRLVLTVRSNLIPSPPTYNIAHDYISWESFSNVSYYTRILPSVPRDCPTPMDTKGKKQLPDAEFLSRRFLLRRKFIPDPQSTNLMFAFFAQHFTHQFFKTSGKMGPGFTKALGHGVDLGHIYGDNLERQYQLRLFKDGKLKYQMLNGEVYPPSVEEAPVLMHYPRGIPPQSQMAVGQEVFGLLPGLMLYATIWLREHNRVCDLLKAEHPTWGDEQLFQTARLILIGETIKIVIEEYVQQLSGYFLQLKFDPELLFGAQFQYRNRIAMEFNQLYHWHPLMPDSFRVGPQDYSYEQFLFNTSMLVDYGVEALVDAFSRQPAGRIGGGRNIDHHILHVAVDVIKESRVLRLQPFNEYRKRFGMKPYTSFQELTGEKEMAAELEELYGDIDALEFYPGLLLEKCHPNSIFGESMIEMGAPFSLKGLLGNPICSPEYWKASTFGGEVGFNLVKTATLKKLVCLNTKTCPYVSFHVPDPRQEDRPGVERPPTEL
# Chain of human Vascular Endothelial Growth Factor Receptor 2 (VEGFR2), KDR (gene 3791) (P35968 whole entry, looked up): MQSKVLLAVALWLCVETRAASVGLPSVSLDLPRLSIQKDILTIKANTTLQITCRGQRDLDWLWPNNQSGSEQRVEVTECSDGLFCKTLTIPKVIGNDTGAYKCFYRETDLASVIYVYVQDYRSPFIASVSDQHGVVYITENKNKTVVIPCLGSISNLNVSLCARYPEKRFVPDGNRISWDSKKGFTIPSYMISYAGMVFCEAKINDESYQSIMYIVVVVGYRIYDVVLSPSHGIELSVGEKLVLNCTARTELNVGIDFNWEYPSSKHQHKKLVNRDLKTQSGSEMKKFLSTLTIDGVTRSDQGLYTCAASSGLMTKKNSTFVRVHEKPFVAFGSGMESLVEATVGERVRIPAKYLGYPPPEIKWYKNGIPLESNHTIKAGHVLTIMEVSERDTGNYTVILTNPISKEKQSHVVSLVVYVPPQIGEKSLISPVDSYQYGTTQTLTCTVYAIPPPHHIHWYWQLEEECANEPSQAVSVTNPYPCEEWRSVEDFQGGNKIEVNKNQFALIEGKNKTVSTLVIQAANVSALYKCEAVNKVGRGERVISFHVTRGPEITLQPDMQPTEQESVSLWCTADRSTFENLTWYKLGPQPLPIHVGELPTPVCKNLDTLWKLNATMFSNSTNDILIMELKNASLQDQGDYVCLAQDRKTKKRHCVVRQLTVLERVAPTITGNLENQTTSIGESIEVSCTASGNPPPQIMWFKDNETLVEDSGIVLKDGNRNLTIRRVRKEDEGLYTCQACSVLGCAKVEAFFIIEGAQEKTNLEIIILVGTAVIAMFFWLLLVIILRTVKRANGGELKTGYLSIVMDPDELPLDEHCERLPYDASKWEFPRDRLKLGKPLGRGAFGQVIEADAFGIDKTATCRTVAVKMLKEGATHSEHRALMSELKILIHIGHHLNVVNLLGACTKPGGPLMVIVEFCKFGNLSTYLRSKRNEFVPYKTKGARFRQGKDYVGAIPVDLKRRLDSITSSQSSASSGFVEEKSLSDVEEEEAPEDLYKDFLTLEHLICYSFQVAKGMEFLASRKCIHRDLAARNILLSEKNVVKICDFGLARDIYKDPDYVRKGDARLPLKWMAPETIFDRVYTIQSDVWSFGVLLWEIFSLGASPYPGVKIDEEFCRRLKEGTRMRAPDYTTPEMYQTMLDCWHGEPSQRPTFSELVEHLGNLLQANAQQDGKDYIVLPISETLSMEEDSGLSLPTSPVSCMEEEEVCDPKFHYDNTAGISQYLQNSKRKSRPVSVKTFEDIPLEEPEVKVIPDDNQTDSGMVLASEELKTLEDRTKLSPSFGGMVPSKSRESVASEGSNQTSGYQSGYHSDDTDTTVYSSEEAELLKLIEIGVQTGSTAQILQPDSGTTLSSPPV
# Chain of rat Monoamine Oxidase, MAO-B, Central (MAOBC), Maob (gene 25750) (P19643 whole entry, looked up): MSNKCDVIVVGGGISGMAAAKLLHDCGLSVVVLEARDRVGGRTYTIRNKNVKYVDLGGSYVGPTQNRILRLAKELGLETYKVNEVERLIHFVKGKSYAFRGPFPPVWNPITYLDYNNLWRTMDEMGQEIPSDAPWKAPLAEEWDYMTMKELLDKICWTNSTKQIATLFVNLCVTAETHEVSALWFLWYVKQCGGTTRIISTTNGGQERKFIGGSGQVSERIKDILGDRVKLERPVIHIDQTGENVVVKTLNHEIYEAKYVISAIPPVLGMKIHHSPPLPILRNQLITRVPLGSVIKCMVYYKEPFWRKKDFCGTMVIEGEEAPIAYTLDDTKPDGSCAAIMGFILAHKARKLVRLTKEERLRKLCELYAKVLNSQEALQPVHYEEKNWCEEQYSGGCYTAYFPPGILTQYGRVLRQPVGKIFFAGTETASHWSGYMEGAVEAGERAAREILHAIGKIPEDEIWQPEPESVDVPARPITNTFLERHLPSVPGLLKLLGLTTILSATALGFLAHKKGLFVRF
structure (smiles),measurement,setting,value
CC[C@H](C)[C@H]1O[C@]2(C=C[C@@H]1C)C[C@@H]1C[C@@H](C/C=C(\C)[C@@H](O[C@H]3C[C@H](OC)[C@@H](O[C@H]4C[C@H](OC)[C@@H](O)[C@H](C)O4)[C@H](C)O3)[C@@H](C)/C=C/C=C3\CO[C@@H]4[C@H](O)C(C)=C[C@@H](C(=O)O1)[C@]34O)O2 (tested in a mixture with another compound),AC50,[1],17.2 µM (active)
same,AC50,[2],5.19 µM (active)
same,outcome,[3],inactive
same,AC50,[4],8.68 µM (active)
same,outcome,[5],inactive
Cc1[nH]c(=O)n(C(C)(C)C)c(=O)c1Cl,outcome,[6],inactive
CCC(C)Nc1c([N+](=O)[O-])cc(C(C)(C)C)cc1[N+](=O)[O-] (stereo not given),outcome,[7],inactive
same,outcome,[1],inactive
CCC(C)(C)C(=O)OC1=C(c2ccc(Cl)cc2Cl)C(=O)OC12CCCCC2,AC50,[8],18.9 µM (active)
same,AC50,[2],25 µM (active)
CCS(=O)(=O)c1cccnc1S(=O)(=O)NC(=O)Nc1nc(OC)cc(OC)n1,outcome,[7],inactive
CC(C)OC(=O)Nc1cccc(Cl)c1,outcome,[9],inactive
same,outcome,[10],inactive
ClC1C(Cl)C(Cl)C(Cl)C(Cl)C1Cl (stereo not given),outcome,[1],inactive
COP(=O)(OC)OC=C(Cl)Cl,AC50,[11],6.37 µM (active)
same,outcome,[12],inactive
Oc1cc(Cl)ccc1Oc1ccc(Cl)cc1Cl,outcome,[13],inactive
same,outcome,[3],inactive
same,AC50,[4],18.6 µM (active)
same,outcome,[14],inactive
same,outcome,[15],inactive
same,outcome,[12],inactive
N#Cc1c(Cl)c(Cl)c(Cl)c(C#N)c1Cl,outcome,[1],inactive
same,AC50,[13],38.7 µM (active)
same,outcome,[3],inactive
same,AC50,[14],25 µM (active)
same,outcome,[11],inactive
COC(=O)c1ccccc1S(=O)(=O)NC(=O)N(C)c1nc(C)nc(OC)n1,outcome,[10],inactive
Oc1ccc(Cl)cc1Cc1ccccc1,outcome,[7],inactive
same,AC50,[8],3.4 µM (active) and 9.3 µM (active)
same,outcome,[16],inactive
same,AC50,[17],9.39 µM (active)
same,AC50,[15],38.2 µM (active)
same,outcome,[15],inactive
same,AC50,[12],36.2 µM (active) and 38.3 µM (active)
CCOc1nc(NC)nc(NC(=O)NS(=O)(=O)c2ccccc2C(=O)OC)n1,outcome,[7],inactive
O=C(Nc1ccccc1)Nc1cnns1,outcome,[18],inactive
same,outcome,[11],inactive
same,outcome,[19],inactive
CCN(CC)C(=O)SCc1ccc(Cl)cc1,outcome,[6],inactive
